In PubChem BioAssay (NCATS):
“And” between values parts separate entries of the source, which are not always exact repeats. Equal entries are not always repeated. Results filed as inconclusive are left out. Entries that show only a call come without a potency. The source made the active and inactive calls. Unless noted, the call rests on the fitted dose curve; in most records, active means well fitted curve in the direction sought with a large enough effect; inconclusive means small, poorly fitted or top-dose-only effect, or another doubt; inactive means no such curve, though single readings can be large; an effect the other way counts as inactive or inconclusive.

Tests used:
[1] = Primary qHTS for inhibitors of nuclear receptor binding SET domain protein 2 (NSD2) in an isogenic RCH-ACV NSD2 p.E1099K mutant (9B) (AID 1645876); further: nearly all actives have a fitted effect of over 70% in size; further: potency means the concentration at half of the fitted maximal effect
[2] = Primary qHTS for inhibitors of nuclear receptor binding SET domain protein 2 (NSD2) in an RCH-ACV wild type WT cells (2C) (AID 1645877); further: nearly all actives have a fitted effect of over 70% in size; further: potency means the concentration at half of the fitted maximal effect
[3] = target: Rap guanine nucleotide exchange factor 3 (Homo sapiens) (UniProt O95398); assay: Confirmatory qHTS for agonist of cAMP-regulated guanine nucleotide exchange factor 3 (EPAC1) (AID 1645881);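 further: EPAC1 catalysed release of BODIPY-GDP from Rap1B seen as fluorescence loss; nearly all actives have a fitted effect of over 75% in size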
[4] = target: Rap guanine nucleotide exchange factor 4 (Homo sapiens) (UniProt Q8WZA2); assay: Confirmatory qHTS for agonist of cAMP-regulated guanine nucleotide exchange factor 4 (EPAC2) (AID 1645884);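 further: nucleotide exchange releases bodipy-GDP from Rap1 and this lowers its fluorescence; nearly all actives have a fitted effect of over 65% in size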
[5] = target: Rap guanine nucleotide exchange factor 4 (Homo sapiens) (UniProt Q8WZA2); assay: Confirmatory qHTS for antagonist of cAMP-regulated guanine nucleotide exchange factor 4 (EPAC2) (AID 1645885); further: potency means the concentration at half of the fitted maximal effect; nearly all actives have a fitted effect of over 25% in size
[6] = target: Catechol O-methyltransferase (Homo sapiens) (UniProt P21964); assay: Confirmatory Screen for Target Class Profiling of Small Molecule Inhibitors of Methyltransferases (AID 1745852; calls by dose curve; further: potency means the concentration at half of the fitted maximal effect); details: MTase-Glo luminescence, SAH detection, recombinant enzyme; measured here: COMT max response; stronger effect = lower value
[7] = target: Guanidinoacetate N-methyltransferase (Homo sapiens) (UniProt Q14353); assay: as above; details: MTase-Glo luminescence, SAH detection, recombinant enzyme; activity change, negative = inhibition: at 57.3 µM (top of the series)
[8] = target: Rap guanine nucleotide exchange factor 3 (Homo sapiens) (UniProt O95398); assay: Confirmatory qHTS for antagonist of cAMP-regulated guanine nucleotide exchange factor 3 (EPAC1) (AID 1645880); further: nearly all actives have a fitted effect of over 55% in size
In short: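 Nucleotide exchange uses 100 nM EPAC1, 250 nM RAP1B-BODIPY-GDP and 50 uM GDP, with compounds in a concentration-titration series. After 5 min at room temperature, fluorescence (480 nm ex/540 nm em) is read every 5 min for 30 min. Data are normalized to control ATA and DMSO.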

[9] = target: Rap guanine nucleotide exchange factor 3 (Homo sapiens) (UniProt O95398); assay: Counterscreen qHTS for antagonist of cAMP-regulated guanine nucleotide exchange factor 3 (EPAC1) (AID 1645888);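 further: fluorescence loss as bound BODIPY-GDP is released from Rap1B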
In short: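 Rap1B-BODIPY-GDP 250 nM + GDP 50 uM; cpds 7-pt, final 9.74 nM–152 uM (activator mode) or from 7.32 nM upwards (inhibitor mode); RT; FI 480/540 nm at 5 and 30 min, then ± cAMP, reread.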

Chain of Rap guanine nucleotide exchange factor 3 (Homo sapiens) (O95398 whole entry, looked up): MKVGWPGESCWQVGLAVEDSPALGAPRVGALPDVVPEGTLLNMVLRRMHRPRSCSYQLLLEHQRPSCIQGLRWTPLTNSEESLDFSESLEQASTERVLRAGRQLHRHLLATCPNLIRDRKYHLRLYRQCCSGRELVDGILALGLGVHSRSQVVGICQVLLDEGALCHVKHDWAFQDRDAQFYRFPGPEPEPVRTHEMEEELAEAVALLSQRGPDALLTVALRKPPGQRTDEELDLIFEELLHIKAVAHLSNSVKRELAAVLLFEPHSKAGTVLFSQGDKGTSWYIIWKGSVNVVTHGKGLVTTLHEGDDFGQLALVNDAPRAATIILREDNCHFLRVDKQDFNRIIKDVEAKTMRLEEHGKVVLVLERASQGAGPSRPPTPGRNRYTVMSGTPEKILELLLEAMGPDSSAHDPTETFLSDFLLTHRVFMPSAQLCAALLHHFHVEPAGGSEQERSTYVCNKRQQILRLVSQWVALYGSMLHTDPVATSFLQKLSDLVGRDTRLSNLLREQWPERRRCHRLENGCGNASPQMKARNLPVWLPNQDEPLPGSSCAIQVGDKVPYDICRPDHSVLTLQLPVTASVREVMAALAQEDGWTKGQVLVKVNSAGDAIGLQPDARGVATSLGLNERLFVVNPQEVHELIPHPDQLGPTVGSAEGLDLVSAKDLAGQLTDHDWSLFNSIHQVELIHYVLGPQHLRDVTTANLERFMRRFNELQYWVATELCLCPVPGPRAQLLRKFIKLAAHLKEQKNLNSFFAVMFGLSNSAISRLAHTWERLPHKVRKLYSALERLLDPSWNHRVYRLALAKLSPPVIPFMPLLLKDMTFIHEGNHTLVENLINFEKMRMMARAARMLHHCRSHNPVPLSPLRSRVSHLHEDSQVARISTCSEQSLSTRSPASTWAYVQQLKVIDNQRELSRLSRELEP
Chain of Rap guanine nucleotide exchange factor 4 (Homo sapiens) (Q8WZA2 whole entry, looked up): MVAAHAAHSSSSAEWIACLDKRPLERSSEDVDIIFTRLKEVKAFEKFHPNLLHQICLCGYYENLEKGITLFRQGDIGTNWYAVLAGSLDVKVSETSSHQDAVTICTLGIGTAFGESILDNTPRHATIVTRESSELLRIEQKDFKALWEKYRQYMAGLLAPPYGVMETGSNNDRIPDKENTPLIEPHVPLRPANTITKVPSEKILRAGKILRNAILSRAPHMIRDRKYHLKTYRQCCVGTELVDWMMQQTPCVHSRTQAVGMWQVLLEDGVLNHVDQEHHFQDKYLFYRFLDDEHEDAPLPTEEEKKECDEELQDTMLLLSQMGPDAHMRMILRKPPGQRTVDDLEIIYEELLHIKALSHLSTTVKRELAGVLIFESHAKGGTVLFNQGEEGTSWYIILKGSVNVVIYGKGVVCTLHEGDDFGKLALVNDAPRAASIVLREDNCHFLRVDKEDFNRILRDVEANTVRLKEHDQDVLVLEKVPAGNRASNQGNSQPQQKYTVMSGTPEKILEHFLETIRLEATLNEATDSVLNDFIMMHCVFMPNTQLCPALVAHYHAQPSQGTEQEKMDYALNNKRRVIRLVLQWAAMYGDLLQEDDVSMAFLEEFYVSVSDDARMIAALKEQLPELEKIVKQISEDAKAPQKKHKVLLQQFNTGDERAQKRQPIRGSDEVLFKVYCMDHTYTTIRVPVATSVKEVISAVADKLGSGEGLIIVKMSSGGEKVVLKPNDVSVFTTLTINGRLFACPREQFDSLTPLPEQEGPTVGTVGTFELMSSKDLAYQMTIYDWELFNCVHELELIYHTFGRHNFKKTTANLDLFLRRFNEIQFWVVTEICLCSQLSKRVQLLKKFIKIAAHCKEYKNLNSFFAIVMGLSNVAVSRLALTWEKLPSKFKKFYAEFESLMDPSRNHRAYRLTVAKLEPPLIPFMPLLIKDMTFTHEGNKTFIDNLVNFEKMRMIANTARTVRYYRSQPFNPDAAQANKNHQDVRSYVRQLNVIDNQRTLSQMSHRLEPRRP
Chain of Catechol O-methyltransferase (Homo sapiens) (P21964 whole entry, looked up): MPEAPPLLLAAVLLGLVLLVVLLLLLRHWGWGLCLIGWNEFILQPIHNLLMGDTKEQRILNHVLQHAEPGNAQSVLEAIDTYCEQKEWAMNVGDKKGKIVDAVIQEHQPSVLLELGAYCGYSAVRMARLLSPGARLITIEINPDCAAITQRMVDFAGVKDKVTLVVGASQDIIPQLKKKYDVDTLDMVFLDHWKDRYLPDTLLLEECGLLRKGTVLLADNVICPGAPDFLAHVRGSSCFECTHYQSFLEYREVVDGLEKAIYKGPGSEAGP

Clc1ccc2nsnc2c1NC1=NCCN1
Potency [1]: inactive
Potency [2]: inactive

Cn1cnc2c1c(=O)[nH]c(=O)n2C
Potency [1]: inactive
Potency [2]: inactive

NCCc1cnc[nH]1
Potency [1]: inactive
Potency [2]: inactive

OCCN1CCN(CCCN2c3ccccc3Sc3ccc(C(F)(F)F)cc32)CC1
Potency [1]: 18.8 µM (active)
Potency [2]: 18.8 µM (active)
Potency [3]: inactive
Potency [4]: inactive
Potency [5]: 44.1 µM (active)
activity [6]: -1.96%
Potency [7]: 0.0306 µM (active)

CN1C(C(=O)Nc2ccccn2)=C(O)c2ccccc2S1(=O)=O
Potency [1]: inactive
Potency [2]: inactive

O=C(Nc1ccc([N+](=O)[O-])cc1Cl)c1cc(Cl)ccc1O
Potency [1]: 11.8 µM (active)
Potency [2]: 11.8 µM (active)

Cn1c(=O)c2c(ncn2C)n(C)c1=O
Potency [1]: inactive
Potency [2]: inactive

Clc1ccccc1C(c1ccccc1)(c1ccccc1)n1ccnc1
Potency [1]: 10.5 µM (active)
Potency [2]: 9.34 µM (active)
outcome [8]: inactive
Potency [3]: inactive
Potency [4]: inactive
Potency [5]: 9.87 µM (active) and 5.3 µM (active)
activity change, negative = inhibition [9]: 6.78% [at 30.8 µM] (inactive)

CN(C)CCC=C1c2ccccc2C=Cc2ccccc21
Potency [1]: 20.9 µM (active)
Potency [2]: 23.5 µM (active)
activity [6]: 7.28%
Potency [7]: 0.0039 µM (active)

NC(=O)NO
Potency [1]: inactive
Potency [2]: inactive
